Measured values as given in the supplement of paper PMC11732987, “Enantioselective OTUD7B fragment discovery through chemoproteomics screening and high-throughput optimisation” (Communications Chemistry, 2025).

Assays:
Assay in all cases: log2 ratio of Biotin-Ahx-Ub-VS probe labelling (fragment/DMSO); higher = less target engagement (more negative = stronger competition), active = hit call of the paper (q ≤ 0.05, log2 ratio ≤ -1)
Conditions in all cases: compound concentration: 200 uM; treatment time: 3 h
[1] = biological target: USP34 (UniProt Q70CQ2)
Method in brief: (§1)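 Average log2 ratios of fragment over vehicle were obtained by unpaired t-test from global-median-normalised Spectronaut label-free quantities. Proteins with ≥2 unique peptides were included. HEK293T lysate (495 µg per sample) was treated in triplicate with fragment at 200 µM or vehicle for 3 h, then with Biotin-Ahx-Ub-VS at 0.5 µM final for 1 h, and labelled DUBs were NeutrAvidin-enriched and run by diaPASEF LC-MS/MS.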

[2] = biological target: T1, USP36 (UniProt Q9P275)
T1 sequence (whole entry): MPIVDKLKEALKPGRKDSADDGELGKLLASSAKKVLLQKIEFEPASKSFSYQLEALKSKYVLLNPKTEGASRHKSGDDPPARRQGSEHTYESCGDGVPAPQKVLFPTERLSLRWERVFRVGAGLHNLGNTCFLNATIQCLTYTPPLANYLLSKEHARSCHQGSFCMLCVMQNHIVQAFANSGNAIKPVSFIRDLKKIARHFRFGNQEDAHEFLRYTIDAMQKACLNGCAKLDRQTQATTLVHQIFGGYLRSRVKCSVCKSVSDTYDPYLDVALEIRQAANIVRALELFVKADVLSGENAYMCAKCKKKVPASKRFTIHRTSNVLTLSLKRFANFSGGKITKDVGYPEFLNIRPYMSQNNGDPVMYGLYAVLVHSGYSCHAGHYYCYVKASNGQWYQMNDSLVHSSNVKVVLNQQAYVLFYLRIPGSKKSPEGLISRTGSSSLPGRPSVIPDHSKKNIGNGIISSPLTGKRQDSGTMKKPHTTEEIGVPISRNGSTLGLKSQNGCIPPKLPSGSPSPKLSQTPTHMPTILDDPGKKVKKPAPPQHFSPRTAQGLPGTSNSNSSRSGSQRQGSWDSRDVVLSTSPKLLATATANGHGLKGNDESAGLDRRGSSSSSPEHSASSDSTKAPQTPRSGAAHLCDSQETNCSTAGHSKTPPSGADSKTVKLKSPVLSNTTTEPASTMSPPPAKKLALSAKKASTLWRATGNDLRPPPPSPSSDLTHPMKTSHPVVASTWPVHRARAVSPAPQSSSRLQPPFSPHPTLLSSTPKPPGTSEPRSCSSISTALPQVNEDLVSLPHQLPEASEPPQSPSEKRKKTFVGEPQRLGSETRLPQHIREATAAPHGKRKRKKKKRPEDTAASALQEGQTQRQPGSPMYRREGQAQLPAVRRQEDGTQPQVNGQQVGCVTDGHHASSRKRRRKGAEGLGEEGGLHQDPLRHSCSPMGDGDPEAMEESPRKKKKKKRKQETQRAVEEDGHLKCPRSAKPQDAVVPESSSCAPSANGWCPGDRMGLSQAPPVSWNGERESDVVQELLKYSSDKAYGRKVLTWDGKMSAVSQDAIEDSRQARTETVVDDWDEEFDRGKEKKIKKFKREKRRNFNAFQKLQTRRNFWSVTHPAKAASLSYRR
Method in brief: as §1

[3] = biological target: T2, USP38 (UniProt Q8NB14)
T2 sequence (whole entry): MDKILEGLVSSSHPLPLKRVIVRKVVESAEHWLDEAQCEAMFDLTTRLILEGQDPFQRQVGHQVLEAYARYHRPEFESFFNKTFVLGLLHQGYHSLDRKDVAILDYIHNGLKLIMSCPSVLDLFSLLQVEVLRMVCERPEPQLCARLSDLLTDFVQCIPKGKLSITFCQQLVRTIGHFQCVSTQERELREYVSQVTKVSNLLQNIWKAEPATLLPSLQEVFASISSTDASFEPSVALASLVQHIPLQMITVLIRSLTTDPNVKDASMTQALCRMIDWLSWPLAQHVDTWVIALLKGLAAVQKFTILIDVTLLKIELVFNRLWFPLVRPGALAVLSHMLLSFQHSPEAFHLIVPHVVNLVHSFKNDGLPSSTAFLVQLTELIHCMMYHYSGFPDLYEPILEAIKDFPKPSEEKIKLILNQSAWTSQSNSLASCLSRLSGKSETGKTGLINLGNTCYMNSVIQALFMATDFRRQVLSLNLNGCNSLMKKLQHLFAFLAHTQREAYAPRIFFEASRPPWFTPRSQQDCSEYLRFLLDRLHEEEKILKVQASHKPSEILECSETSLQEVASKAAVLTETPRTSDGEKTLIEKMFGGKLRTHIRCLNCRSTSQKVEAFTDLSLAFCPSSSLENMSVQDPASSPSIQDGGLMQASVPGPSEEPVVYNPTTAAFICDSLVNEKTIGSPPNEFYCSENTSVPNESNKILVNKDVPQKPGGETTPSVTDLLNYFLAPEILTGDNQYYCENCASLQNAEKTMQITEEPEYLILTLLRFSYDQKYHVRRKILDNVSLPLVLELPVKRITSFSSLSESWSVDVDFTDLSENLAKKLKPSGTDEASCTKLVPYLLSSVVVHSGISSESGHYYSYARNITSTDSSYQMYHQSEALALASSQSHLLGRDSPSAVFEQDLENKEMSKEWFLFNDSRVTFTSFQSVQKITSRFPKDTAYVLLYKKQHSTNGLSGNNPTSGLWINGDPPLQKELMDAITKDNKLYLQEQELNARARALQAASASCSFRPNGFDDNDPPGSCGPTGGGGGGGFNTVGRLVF
Method in brief: as §1

[4] = biological target: T3, USP39 (UniProt Q53GS9)
T3 sequence (whole entry): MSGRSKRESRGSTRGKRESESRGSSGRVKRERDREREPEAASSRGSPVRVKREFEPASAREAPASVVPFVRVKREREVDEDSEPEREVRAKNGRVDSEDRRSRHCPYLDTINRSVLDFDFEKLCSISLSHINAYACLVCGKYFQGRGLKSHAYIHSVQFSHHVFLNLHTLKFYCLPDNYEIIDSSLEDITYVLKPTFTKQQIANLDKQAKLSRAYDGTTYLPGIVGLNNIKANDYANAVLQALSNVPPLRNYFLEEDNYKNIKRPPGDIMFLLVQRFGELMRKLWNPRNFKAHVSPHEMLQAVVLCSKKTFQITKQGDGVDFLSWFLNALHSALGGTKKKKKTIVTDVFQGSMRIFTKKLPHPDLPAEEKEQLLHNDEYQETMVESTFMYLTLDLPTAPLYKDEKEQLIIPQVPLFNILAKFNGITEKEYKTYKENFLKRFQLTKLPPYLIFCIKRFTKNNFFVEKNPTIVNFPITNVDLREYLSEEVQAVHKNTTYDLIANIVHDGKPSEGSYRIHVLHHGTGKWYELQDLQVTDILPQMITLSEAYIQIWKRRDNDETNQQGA
Method in brief: as §1

[5] = biological target: T4, USP4 (UniProt Q13107)
T4 sequence (whole entry): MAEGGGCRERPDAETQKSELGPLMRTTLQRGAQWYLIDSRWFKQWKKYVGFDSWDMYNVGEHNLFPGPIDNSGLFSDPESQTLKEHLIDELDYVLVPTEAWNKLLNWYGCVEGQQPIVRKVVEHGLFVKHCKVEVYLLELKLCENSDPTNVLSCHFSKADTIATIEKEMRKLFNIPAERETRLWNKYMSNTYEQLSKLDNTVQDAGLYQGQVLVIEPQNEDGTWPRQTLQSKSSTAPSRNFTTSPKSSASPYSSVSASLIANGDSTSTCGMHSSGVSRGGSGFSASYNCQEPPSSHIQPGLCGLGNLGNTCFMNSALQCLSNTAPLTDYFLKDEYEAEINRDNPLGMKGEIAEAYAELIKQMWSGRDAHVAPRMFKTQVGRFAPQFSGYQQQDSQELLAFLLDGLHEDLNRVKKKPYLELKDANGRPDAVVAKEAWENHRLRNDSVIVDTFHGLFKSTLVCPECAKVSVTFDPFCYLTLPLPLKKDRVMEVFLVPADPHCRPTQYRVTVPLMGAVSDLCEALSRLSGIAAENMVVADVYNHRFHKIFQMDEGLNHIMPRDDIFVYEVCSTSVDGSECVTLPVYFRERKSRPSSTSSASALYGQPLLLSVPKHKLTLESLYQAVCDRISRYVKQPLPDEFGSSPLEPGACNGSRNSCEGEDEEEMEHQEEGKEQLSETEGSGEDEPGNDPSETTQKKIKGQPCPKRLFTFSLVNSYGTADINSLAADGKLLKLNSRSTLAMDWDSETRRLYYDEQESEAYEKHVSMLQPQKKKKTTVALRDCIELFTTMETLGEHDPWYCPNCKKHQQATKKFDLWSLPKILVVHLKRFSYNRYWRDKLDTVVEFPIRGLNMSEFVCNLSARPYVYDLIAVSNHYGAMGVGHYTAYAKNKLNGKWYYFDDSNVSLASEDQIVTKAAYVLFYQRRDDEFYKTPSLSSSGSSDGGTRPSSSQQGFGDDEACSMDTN
Method in brief: as §1

Measured: log2 ratio of Biotin-Ahx-Ub-VS probe labelling

USP34, sequence (Q70CQ2 whole entry, the tested form may be a part): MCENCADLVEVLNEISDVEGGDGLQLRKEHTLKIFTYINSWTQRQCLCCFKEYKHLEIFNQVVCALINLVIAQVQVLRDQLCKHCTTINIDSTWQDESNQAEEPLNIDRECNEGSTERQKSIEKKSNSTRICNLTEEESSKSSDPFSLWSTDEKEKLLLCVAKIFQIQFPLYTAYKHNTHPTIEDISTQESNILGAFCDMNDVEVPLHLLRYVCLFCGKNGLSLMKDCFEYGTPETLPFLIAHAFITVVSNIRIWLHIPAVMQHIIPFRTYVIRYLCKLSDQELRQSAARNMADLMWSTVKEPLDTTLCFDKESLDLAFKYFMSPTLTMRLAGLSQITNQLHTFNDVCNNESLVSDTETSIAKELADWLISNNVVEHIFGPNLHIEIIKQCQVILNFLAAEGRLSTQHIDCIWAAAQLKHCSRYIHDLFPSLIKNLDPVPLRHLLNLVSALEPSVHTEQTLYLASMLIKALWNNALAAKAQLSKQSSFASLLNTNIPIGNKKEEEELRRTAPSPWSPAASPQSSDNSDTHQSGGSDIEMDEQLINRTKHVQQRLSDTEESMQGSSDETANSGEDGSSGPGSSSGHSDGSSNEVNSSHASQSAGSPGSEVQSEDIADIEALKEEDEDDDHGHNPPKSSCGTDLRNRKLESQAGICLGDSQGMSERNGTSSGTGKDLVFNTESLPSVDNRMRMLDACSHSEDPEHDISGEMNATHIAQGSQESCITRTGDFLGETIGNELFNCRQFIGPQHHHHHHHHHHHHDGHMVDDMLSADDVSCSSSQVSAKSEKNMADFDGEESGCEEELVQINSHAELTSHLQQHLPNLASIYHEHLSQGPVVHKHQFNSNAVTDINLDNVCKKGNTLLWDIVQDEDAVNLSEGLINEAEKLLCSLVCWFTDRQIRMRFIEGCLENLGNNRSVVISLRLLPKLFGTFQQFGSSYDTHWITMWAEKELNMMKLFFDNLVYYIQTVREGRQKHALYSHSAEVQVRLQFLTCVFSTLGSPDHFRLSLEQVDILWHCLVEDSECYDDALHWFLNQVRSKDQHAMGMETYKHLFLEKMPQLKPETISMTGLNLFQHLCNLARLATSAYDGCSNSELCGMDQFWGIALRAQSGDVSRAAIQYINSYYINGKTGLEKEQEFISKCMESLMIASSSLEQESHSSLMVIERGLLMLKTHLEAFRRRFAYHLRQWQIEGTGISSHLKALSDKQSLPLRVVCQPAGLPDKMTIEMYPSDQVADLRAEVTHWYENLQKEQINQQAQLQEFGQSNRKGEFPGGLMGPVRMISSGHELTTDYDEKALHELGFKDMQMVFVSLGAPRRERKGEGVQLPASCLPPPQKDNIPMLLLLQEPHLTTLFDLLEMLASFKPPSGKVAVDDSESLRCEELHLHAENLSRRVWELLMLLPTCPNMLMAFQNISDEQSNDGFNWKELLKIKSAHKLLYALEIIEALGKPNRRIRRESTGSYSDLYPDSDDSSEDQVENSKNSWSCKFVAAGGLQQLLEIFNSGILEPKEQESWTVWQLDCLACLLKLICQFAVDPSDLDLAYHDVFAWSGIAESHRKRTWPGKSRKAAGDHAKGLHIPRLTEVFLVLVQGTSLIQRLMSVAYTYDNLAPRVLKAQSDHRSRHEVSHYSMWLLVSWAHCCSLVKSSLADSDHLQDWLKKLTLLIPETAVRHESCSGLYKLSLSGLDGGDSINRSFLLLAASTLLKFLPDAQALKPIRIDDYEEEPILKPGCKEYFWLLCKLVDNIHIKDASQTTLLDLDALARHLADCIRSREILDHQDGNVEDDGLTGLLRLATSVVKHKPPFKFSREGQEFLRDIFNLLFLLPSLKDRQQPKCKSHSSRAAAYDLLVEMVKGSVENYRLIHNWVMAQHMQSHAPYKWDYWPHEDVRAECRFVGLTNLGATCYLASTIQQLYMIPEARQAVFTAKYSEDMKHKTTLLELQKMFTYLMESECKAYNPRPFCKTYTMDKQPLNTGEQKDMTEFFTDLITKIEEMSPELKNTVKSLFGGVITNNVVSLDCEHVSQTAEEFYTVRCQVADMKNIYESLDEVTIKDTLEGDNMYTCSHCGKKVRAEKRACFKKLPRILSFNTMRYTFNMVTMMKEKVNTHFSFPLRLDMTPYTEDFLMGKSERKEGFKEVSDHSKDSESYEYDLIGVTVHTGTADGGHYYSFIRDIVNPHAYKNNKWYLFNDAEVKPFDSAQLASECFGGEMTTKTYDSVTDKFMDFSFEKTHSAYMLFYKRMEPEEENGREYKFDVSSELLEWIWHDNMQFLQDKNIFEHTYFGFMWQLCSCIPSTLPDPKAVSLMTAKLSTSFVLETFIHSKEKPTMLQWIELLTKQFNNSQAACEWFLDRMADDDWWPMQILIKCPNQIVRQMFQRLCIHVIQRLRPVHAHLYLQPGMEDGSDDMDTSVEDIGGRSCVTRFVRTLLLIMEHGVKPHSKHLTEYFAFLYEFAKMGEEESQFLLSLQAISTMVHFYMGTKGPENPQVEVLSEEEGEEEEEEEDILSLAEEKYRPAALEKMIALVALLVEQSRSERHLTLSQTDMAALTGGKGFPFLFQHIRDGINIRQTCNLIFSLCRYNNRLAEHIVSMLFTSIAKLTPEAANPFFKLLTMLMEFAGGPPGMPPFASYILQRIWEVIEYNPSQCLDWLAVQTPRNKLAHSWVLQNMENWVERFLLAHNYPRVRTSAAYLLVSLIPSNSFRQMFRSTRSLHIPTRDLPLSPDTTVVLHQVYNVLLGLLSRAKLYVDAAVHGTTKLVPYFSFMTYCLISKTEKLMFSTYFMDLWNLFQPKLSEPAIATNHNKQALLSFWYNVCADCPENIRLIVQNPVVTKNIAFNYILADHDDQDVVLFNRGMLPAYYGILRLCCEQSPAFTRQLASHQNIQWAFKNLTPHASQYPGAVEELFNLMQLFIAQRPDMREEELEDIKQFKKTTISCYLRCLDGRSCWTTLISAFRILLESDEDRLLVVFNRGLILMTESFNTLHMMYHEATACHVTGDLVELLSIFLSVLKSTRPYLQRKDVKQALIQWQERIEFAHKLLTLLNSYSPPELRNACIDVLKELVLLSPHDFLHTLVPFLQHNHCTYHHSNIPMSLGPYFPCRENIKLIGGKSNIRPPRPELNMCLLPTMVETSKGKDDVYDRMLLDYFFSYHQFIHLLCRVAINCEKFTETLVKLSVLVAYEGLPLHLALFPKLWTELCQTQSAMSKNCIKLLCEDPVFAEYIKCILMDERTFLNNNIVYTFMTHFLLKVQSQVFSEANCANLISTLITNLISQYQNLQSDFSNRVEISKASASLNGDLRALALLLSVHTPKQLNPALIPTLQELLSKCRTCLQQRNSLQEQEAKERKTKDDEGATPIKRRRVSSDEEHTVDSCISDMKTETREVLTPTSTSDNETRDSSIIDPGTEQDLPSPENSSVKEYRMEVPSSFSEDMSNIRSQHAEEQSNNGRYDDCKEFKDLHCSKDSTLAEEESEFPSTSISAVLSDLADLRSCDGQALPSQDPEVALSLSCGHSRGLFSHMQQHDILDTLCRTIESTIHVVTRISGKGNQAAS

O=C(CCl)NC1CCN(C(=O)C2CCCCC2)CC1
inactive: [1] 0.0203 | [2] -0.0678 | [3] 0.166 | [4] 0.187 | [5] -0.0463
